These results are taken from PubChem BioAssay AID652072 (Broad Institute, 2013).

Results filed as inconclusive are left out. Active and inactive are the calls of the source. The rule behind the calls is not given here.

The nature of this test: caspase 3/7 activation in LOX IMVI melanoma cells, dose response, mechanism study for HRAS target identification, cell-based, luminescence, multiple timepoints, dry powder (AID 652072). The conditions noted are these: caspase 3/7 luminescence, apoptosis; series mostly up to 35 µM.
In the case of `CCC(=O)N(c1ccc(OC)c(Cl)c1)C(C(=O)NCCc1ccccc1)c1cccs1` (centres undefined), the outcome was inactive.
For the compound `C#CCCCC(=O)NCCOCCOCCOc1ccc(N(C(=O)CCl)C(C(=O)NCCc2ccccc2)c2cccs2)cc1Cl` (centres undefined), the call was inactive.
For the compound `Cc1onc(C(=O)N2CCN(C(c3ccc(Cl)cc3)c3ccc(Cl)cc3)CC2)c1[N+](=O)[O-]`, the compound was called inactive.
For `Cc1onc(C(=O)N2CCN(C(c3ccc(Cl)cc3)c3ccc(OCCOCCOCCNC(=O)OC(C)(C)C)cc3)CC2)c1[N+](=O)[O-]` (centres undefined), the compound was classed as inactive.
